What follows are sequences tested against MMP20 (assay: pooled miR-30 sensor sort-seq; sequence = guide strand). Settings: shRNA.
Further: reference of the scale not given here.

In order of rising sensor-assay potency score (higher = more potent):
1. TATTTGTGTAATATTTGTCAAG  -1.1
2. TTTCACATCATCTTTGGGGAGG  -0.942
3. TAGTCTTTTTCCATTTTCCTTT  -0.827
4. TAATTCTACAGCAGCATCGATT  -0.811
5. TTAATTCTACAGCAGCATCGAT  -0.771
6. TTCCTTATCATGGAATTGCTTC  -0.732
7. TTCTTGTACTTATAAGTTGGGT  -0.728
8. TTCTACAGCAGCATCGATTTGG  -0.442
9. TTTCCTTTCGTCGTAGCTGTAG  -0.397
10. TTCTTGATCACGTTCATTGTGG  -0.0903
11. TGTAGCTCCTTAATCTTCCTTA  -0.0346
12. TTTCCTTTTCCTTTCGTCGTAG  0.328

Each sequence was assayed against MMP27 in the same assay as above. Settings: shRNA.

In order of rising sensor-assay potency score (higher = more potent):
1. TTGTGGTCTTATCACAGACGGC  -1.63
2. TTTCTTGTGGTCTTATCACAGA  -0.677
3. TATTCTTTGTCTTAATGTCGTA  -0.516
4. TTAATTCAAACTCAACATCCGT  -0.367
5. TAGGTTTTTCTTGTGGTCTTAT  -0.201
6. TAGTTTATTATTCTGTAGGTGA  -0.199
7. TTTGGGAACATCAAGGCTGTTT  -0.134
8. ATTCTTTGTCTTAATGTCGTAT  -0.054
9. TAATTCAAACTCAACATCCGTG  0.0831
10. AAGAACATTACTTCTCTGCGGA  0.732
11. TATTTCAAGAGAGTAGAACTGG  0.764
12. TAATTTGGGAACATCAAGGCTG  0.912

These sequences were tested against MMS22L in the same assay as above. Settings: shRNA.

In order of rising sensor-assay potency score (higher = more potent):
1. TATATTTTAATACTTCACCAAG  -1.14
2. TTGCTGACAACATAGGTGCAGG  -1.03
3. TAATCCACCAACTAAAACCTAA  -0.962
4. TTTTTTAACAACTTTTGCCAGA  -0.793
5. TTGAGATTGACAACACACGATA  -0.65
6. TAATCTTGTCAGTTTGACCAAC  -0.606
7. TTAAGTAGTTTATTCAACCAGT  -0.299
8. TTTATCGCAACAGCAAGTCTTC  -0.217
9. TATCTTGCTACAACTTGAGGGC  -0.184
10. TTCTTGAACACCATCAATGTAT  -0.0869
11. TTCTTCTAGAATGACACCCTGA  0.182
12. TTTGAGATTGACAACACACGAT  0.337
